The term inhibition denotes the relative decrease from the control value, in per cent.

In all, about 330,000 compounds went through this assay and about 1,900 (0.58%) were called active. Inconclusive results (about 4%) are left out. Rule as the data show it: inconclusive = inhibition above about 70% without an active follow-up result; inactive = below that. These entries were drawn from the full list. Results with a measured potency or affinity are listed apart.

We go through 26 compounds from PubChem BioAssay AID449762 (Southern Research Specialized Biocontainment Screening …, 2010).

This assay can be described thus: M. tuberculosis growth inhibition, HTS (AID 449762).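 Also: bacterial growth assessed after seven days of incubation.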 Conditions: M. tuberculosis H37Rv growth inhibition, 7H9 media; at 25 µM; active compounds read high.
In the case of `O=c1c2c(nc3nc(NCc4cccc(Cl)c4)[nH]n13)CCC2`, the inhibition is 19.9% (inactive).

With `Cc1nc2nc3c(c(=O)n2[nH]1)CCC3`, the inhibition is -2.58% (inactive).

For the compound `Cc1nc2nc3c(c(=O)n2[nH]1)CCCC3`, the inhibition was -1.58% (inactive).

For `O=c1c2c(nc3nc(NCc4ccccc4Cl)[nH]n13)CCC2`, the inhibition was 21.9% (inactive).

Take `COc1ccc(NC(=O)C2CCN(c3cc(-c4ccccc4)nc4ncnn34)CC2)cc1OC`: the inhibition was -9.41% (inactive).

For `CCOc1ncccc1C(=O)Nc1cccc(-c2nc3cccnc3s2)c1`, the inhibition was 2.6% (inactive).

For `CCn1c(=O)n(CC)c2cc(S(=O)(=O)Nc3c(C)cccc3C)ccc21`, the inhibition was -0.18% (inactive).

Take `O=C1/C(=C/c2ccncc2)CCc2ccccc21`: the inhibition is 20.6% (inactive).

For the compound `O=C1/C(=C\c2cccnc2)CCc2ccccc21`, the inhibition is 53.9% (inactive).

As for `COc1ccc(CNC(=O)C2CCN(C(=O)c3csc(Nc4ccc(C)cc4)n3)CC2)cc1`, the inhibition was 9.09% (inactive).

On to `CC(CN1CCCCC1)OC(=O)/C=C/c1ccccc1` (stereo unspecified), for which the inhibition was 4.22% (inactive).

In the case of `CCCCc1nc2c(=O)[nH]c3ccccc3c2o1`, the inhibition is -3.26% (inactive).

Consider `CCCc1nc2c(=O)[nH]c3ccccc3c2o1`, for which the inhibition is -2.82% (inactive).

As for `CC(C)N1CCc2c(sc(NC(=O)CCc3ccccc3)c2C(N)=O)C1`, the inhibition was 2.58% (inactive).

`Cc1cccc(CNc2ncnc3ccc(-c4ccc5c(c4)OCO5)cc23)c1`: the inhibition is 4.98% (inactive).

As to `c1cncc(CNc2ncnc3ccc(-c4ccc5c(c4)OCCO5)cc23)c1`, the inhibition was 6.78% (inactive).

As to `O=C(CN1C(=O)NC(c2ccccc2)(c2ccccc2)C1=O)N1CCCCC1`, the inhibition is 3.83% (inactive).

With `O=C1[C@H]2[C@@H](c3ccc(F)cc3)N3C(=O)N(c4ccccc4)C(=O)[C@@]3(Cc3ccccc3)[C@H]2C(=O)N1C1CCCCC1`, the inhibition is -4.71% (inactive).

In the case of `Cc1cccc(C2(c3cccc(C)c3)CC2C(=O)Nc2ccc([N+](=O)[O-])cc2O)c1` (stereo unspecified), the inhibition is 8.65% (inactive).

Consider `CC1(C)CC1C(=O)Nc1ccc([N+](=O)[O-])cc1Br` (stereo unspecified), for which the inhibition is -1.2% (inactive).

Turning to `CCC(=O)NC(=S)Nc1ccc(OC)cc1OC`, the inhibition was 2.55% (inactive).

`Cc1nc(SCC(=O)NCC2CCCO2)c2c3c(sc2n1)CCC3` (stereo unspecified): the inhibition is -2.08% (inactive).

For `Cc1nc(SCC(=O)NCC2CCCO2)c2c(C)c(C)sc2n1` (stereo unspecified), the inhibition is -15.3% (inactive).

In the case of `O=C(CSc1nc2scc(-c3ccccc3)c2c(=O)[nH]1)NCCc1ccccc1`, the inhibition is -20.7% (inactive).

On to `O=c1[nH]c(=O)n(C2CCCO2)cc1Br` (stereo unspecified), for which the inhibition is 1.51% (inactive).

Regarding `O=c1[nH]c(=O)n([C@H]2C[C@H](O)[C@@H](CO)O2)cc1F`, the inhibition was 34.4% (inactive).
